For 27 compounds, Potency and outcome results are on record in PubChem BioAssay (Tox21).

“And” between values parts separate entries of the source, which are not always exact repeats. Equal values may be shown once. Inconclusive results are not listed. Some compounds were tested as several samples or in several runs, with calls that do not always agree. The source made the active and inactive calls. Unless noted, the call rests on the fitted dose curve.

The nature of assay [1]: qHTS assay to identify small molecule agonists of the vitamin D receptor (VDR) signaling pathway - cell viability counter screen (AID 743224; active means well fitted curve in the direction sought with a large enough effect in the repeat runs; an effect the other way counts as inactive or inconclusive; further: nearly all actives have a fitted effect of over 50% in size; further: potency means the concentration at half of the fitted maximal effect). The essentials: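 VDR-bla cells were preincubated 4 h at 37C/5% CO2, then exposed to compounds for 16 h. After the 2 h room-temperature bla FRET read, CellTiter-Glo was added to the same wells and luminescence read after 30 min.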

A short description of assay [2]: qHTS assay to identify small molecule antagonists of the vitamin D receptor (VDR) signaling pathway - cell viability counter screen (AID 743225; active means well fitted curve in the direction sought with a large enough effect in the repeat runs; an effect the other way counts as inactive or inconclusive; further: nearly all actives have a fitted effect of over 50% in size; further: potency means the concentration at half of the fitted maximal effect). In a few lines:
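Cells (VDR-UAS-bla HEK 293T) are plated, rested 4 h at 37C, dosed with compound and 3 nM final 1-alpha,25-dihydroxy vitamin D3, and incubated 16 h. Viability is taken from CellTiter-Glo luminescence in the reporter wells.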

Assay [3] is described as follows: qHTS assay to identify small molecule agonists of the NFkB signaling pathway (AID 1159509; active means well fitted curve in the direction sought with a large enough effect in the signal ratio in the repeat runs, not every such curve was filed as active; the % refers to the signal ratio; further: series mostly up to about 61 µM). In a few lines: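 NFkB-bla ME-180 cells carry a beta-lactamase reporter under an NF-kB response element. They were plated overnight, then exposed to compounds for 5 h at 37 C. Read-out is LiveBLAzer FRET after 1.5 hr at room temperature (405 nm excitation; 460/530 nm emission).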

Assay [4] in a line: qHTS assay to identify small molecule agonists of the NFkB signaling pathway - cell viability counter screen (AID 1159515). Further: series mostly up to about 61 µM; nearly all actives have a fitted effect of over 55% in size. The essentials:
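NFkB-bla ME-180 cells, 2,000/well, were plated overnight at 37 C, 5% CO2, then exposed to compounds in DMSO for 5 hr. After the bla FRET read, CellTiter-Glo was added to the same wells; luminescence was read after 30 min at room temperature.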
In general terms: Quantitative high-throughput screening tests each substance at several concentrations.

Assay [5] in a line: qHTS assay to identify small molecule agonists of the endoplasmic reticulum stress response signaling pathway (AID 1159516; active means well fitted activation curve with a large enough effect in the signal ratio in the repeat runs, not every such curve was filed as active; the % refers to the signal ratio). In a few lines: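 CellSensor ESRE-bla HeLa cells, carrying a beta-lactamase reporter driven by the ER stress response element, were plated overnight and exposed to compounds for 5 hr at 37 C. Reporter activity was read as FRET substrate fluorescence after 2 hr at room temperature.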

A short description of assay [6]: qHTS assay to identify small molecule agonists of the endoplasmic reticulum stress response signaling pathway - cell viability counter screen (AID 1159517). Further: series mostly up to about 61 µM; nearly all actives have a fitted effect of over 50% in size. In a few lines: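 HeLa cells carrying an ESRE-driven beta-lactamase reporter receive compound for 5 hr at 37 C. Cell viability is then gauged with CellTiter-Glo by luminescence, 30 min at room temperature.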

The target in assay [7] is Nuclear receptor ROR-gamma (Homo sapiens) (UniProt P51449). Briefly: qHTS assay to identify small molecule antagonists of the retinoid-related orphan receptor gamma (ROR-gamma) signaling pathway (AID 1159521; active means well fitted curve in the direction sought with a large enough effect in the repeat runs; an effect the other way counts as inactive or inconclusive; further: nearly all actives have a fitted effect of over 50% in size; further: potency means the concentration at half of the fitted maximal effect). The essentials: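 RORγ antagonism is scored from reduced reporter luminescence in Tet-on CHO cells. Induction used 1 uM final doxycycline hyclate for 16 h at 37 C, following a 2 h compound exposure.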

Assay [8] in a line: qHTS assay to identify small molecule agonists of the AP-1 signaling pathway - cell viability counter screen (AID 1159525). Further: nearly all actives have a fitted effect of over 55% in size. Further: potency means the concentration at half of the fitted maximal effect. The essentials:
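Luminescent ATP readout (Cell Titer Glo, 30 min RT), normalised to DMSO and tetra n-octyl ammonium bromide controls. Cells were ME-180 AP-1-bla in 0.5% dialyzed FBS Opti-MEM, with a 5 h, 37 °C compound exposure.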

Assay [9] can be described thus: qHTS assay to identify small molecule agonists of the AP-1 signaling pathway (AID 1159526).
A short description of assay [10]: qHTS assay to identify small molecule antagonists of the retinoid-related orphan receptor gamma (ROR-gamma) signaling pathway - cell viability counter screen (AID 1159520; active means well fitted curve in the direction sought with a large enough effect in the repeat runs; an effect the other way counts as inactive or inconclusive; further: nearly all actives have a fitted effect of over 50% in size; further: potency means the concentration at half of the fitted maximal effect). In a few lines: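 Cytotoxicity was read from cellular ATP (CellTiter-Glo luminescence) after 16 hr at 37 C with 1 uM doxycycline induction. The inducer was added 2 hr after compound transfer to Tet-on ROR gamma CHO cells.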

With `O=C(Cl)c1ccccc1`, the Potency entry in assay [1], in assay [2], in assay [6], in assay [7] and in assay [8] was “inactive” each time. Moreover, the result in assay [3], in assay [4], in assay [5] and in [9] was inactive.

Consider `OP(O)c1ccccc1`, for which the Potency result in assay [1], in [2], in assay [6], in assay [10], in [7] and in assay [8] was “inactive” in each case. Besides, the compound was called inactive in assay [3], in assay [4], in [5] and in [9].

Take `CCN(CCO)CCO`: the Potency result in assay [1], in assay [2], in [6], in [7] and in assay [8] was “inactive” each time. In addition, the outcome in assay [3], in assay [4], in assay [5] and in [9] was inactive.

For the compound `O=C1C2CC=CCC2C(=O)N1SC(Cl)(Cl)Cl` (centres undefined), the Potency result was “inactive and 6.81 µM (active)” in assay [1]; “inactive and 21.5 µM (active)” in [2]; “inactive and 1.9 µM (active)” in assay [10]; “inactive and 48.2 µM (active)” in assay [8]. Also, the result in [3], in assay [4] and in [5] was inactive. The Potency result in assay [6] was “inactive”.

`C=CC1(C)OC(=O)N(c2cc(Cl)cc(Cl)c2)C1=O` (centres undefined): the Potency result in assay [2], in assay [6], in [10] and in assay [8] was “inactive” throughout. For the same compound, the compound was classed as inactive in assay [3], in assay [4], in assay [5] and in assay [9]. Moreover, the Potency in assay [7] is 43 µM (active) and inactive.

As to `Oc1ccc2c3c1O[C@H]1[C@@H](O)C=C[C@H]4[C@@H](C2)NCC[C@@]341`, the Potency entry in assay [2], in [6], in assay [10], in assay [7] and in assay [8] was “inactive” each time. The compound was classed as inactive in [3], in [4], in [5] and in assay [9].

With `CCOc1cc(OP(=S)(OC)OC)nc(CC)n1`, the Potency entry in [2], in assay [6], in [10], in assay [7] and in [8] was “inactive” each time. Further, the outcome in assay [3], in assay [4], in assay [5] and in assay [9] was inactive.

`CCOC(=O)CCl`: the Potency entry in assay [1], in assay [6], in assay [7] and in [8] was “inactive” each time. For the same compound, the result in assay [3], in assay [4], in [5] and in [9] was inactive.

For the compound `C/C(=N\NC(=O)Nc1cc(F)cc(F)c1)c1ncccc1C(=O)O`, the Potency result in assay [2], in assay [6], in assay [10], in [7] and in assay [8] was “inactive” in each case. Moreover, the call in assay [3], in assay [4], in assay [5] and in assay [9] was inactive.

On to `CC[C@H](O)C(C[C@H](C)N(C)C)(c1ccccc1)c1ccccc1`, for which the Potency result in assay [2], in assay [6], in [10], in assay [7] and in [8] was “inactive” in each case. The outcome in assay [3], in [4], in assay [5] and in assay [9] was inactive.

On to `O=C(O)CBr`, for which the Potency result in assay [1], in [2], in [6], in [10], in assay [7] and in assay [8] was “inactive” each time. For the same compound, the result in [3], in assay [4], in assay [5] and in assay [9] was inactive.

Take `CN(C)C1CCCCC1`: the Potency result in [1], in [2], in [6], in assay [7] and in [8] was “inactive” each time. The compound was classed as inactive in assay [3], in assay [4], in assay [5] and in assay [9].

Consider `[O-][Br+2]([O-])O`, for which the Potency result in assay [1], in [2], in [6], in assay [7] and in assay [8] was “inactive” in each case. Also, the call in assay [3], in assay [4], in [5] and in assay [9] was inactive.

Regarding `COP(=O)(O)OC`, the Potency entry in assay [2], in assay [6], in assay [10], in [7] and in [8] was “inactive” throughout. In addition, the compound was classed as inactive in assay [3], in assay [4], in [5] and in [9].

On to `CCCOC(=O)Cc1ccc(OCC(=O)N(CC)CC)c(OC)c1`, for which the Potency entry in [2], in assay [6], in assay [10], in [7] and in assay [8] was “inactive” in each case. The outcome in assay [3], in assay [4], in assay [5] and in assay [9] was inactive.

In the case of `CN1C(=O)COc2c(C(=O)NC3CN4CCC3CC4)cc(Cl)cc21` (centres undefined), the Potency result in assay [2], in assay [6], in [10], in assay [7] and in assay [8] was “inactive” each time. In addition, the call in assay [3], in assay [4], in [5] and in assay [9] was inactive.

With `CCNP(=S)(OC)O/C(C)=C/C(=O)OC(C)C` (centres undefined), the Potency entry in [1], in [2], in [6], in [10], in [7] and in assay [8] was “inactive” each time. In addition, the outcome in assay [3], in assay [4], in assay [5] and in assay [9] was inactive.

In the case of `CCC1(CC)C(=O)C=CNC1=O`, the Potency entry in assay [2], in assay [6], in assay [10], in assay [7] and in assay [8] was “inactive” throughout. Moreover, the compound was called inactive in [3], in [4], in assay [5] and in [9].

As for `COc1cc(CCN)cc(OC)c1OC`, the Potency entry in assay [1], in assay [2], in assay [6], in assay [7] and in [8] was “inactive” each time. The call in assay [3], in [4], in assay [5] and in assay [9] was inactive.

Take `CCCC(C)(COC(N)=O)COC(N)=O`: the Potency result in assay [1], in assay [2], in assay [6], in assay [10], in assay [7] and in assay [8] was “inactive” throughout. Also, the compound was classed as inactive in [3], in [4], in assay [5] and in [9].

With `N#CN`, the Potency result in assay [1], in assay [2], in [6], in assay [7] and in assay [8] was “inactive” each time. Also, the outcome in assay [3], in [4], in [5] and in assay [9] was inactive.

Consider `Cc1cccc2sc3nncn3c12`, for which the Potency result in assay [2], in [6], in assay [10], in assay [7] and in [8] was “inactive” each time. Further, the compound was called inactive in [3], in assay [4], in assay [5] and in assay [9].

Turning to `CC(C)(C)c1cc(O)ccc1O`, the Potency entry in [1], in assay [2], in [6] and in [10] was “inactive” in each case. The compound was classed as inactive in assay [3], in assay [4] and in assay [5]. The Potency in assay [7] was 13.7 µM (active) and 24.3 µM (active).

As to `O=C(O)C(F)(F)C(F)(F)C(F)(F)C(F)(F)C(F)(F)C(F)(F)F`, the Potency entry in assay [1], in [2], in [6], in assay [7] and in assay [8] was “inactive” throughout. Besides, the outcome in assay [3], in [4], in [5] and in assay [9] was inactive.

For `CCCC(C)C1(CC)C(=O)N=C(S)NC1=O` (centres undefined), the Potency entry in [1], in assay [2], in assay [6], in assay [7] and in assay [8] was “inactive” throughout. For the same compound, the call in [3], in [4], in [5] and in assay [9] was inactive.

On to `CCCOC(=O)c1cncn1C(C)c1ccccc1` (centres undefined), for which the Potency result in assay [2], in assay [6], in assay [10], in assay [7] and in assay [8] was “inactive” in each case. Further, the result in [3], in assay [4], in [5] and in [9] was inactive.

As to `Cn1c(N)nc2c3cccnc3ccc21`, the Potency result in assay [2], in assay [6], in [10], in [7] and in assay [8] was “inactive” throughout. The compound was called inactive in assay [3], in assay [4], in assay [5] and in assay [9].
